The values that follow come from PubChem BioAssay (NCI).

Some test systems named below: DU-145 prostate; K-562 leukemia; MALME-3M melanoma; MDA-MB-231 breast; RXF 393 renal; SF-268 CNS; SF-295 CNS; SF-539 CNS; UACC-257 melanoma; M14 melanoma.
Holding throughout (test): NCI-60 one-dose screen, 48 h (100 = growth as untreated, 0 = no growth, -100 = all killed)
Holding throughout (conditions): 10 µM unless noted

“And” between values parts separate entries of the source, which are not always exact repeats. Equal entries are not always repeated. The panel holds about 83,000 compounds, 20% with a hit somewhere; the sample as a whole holds those more often.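 Compound tested at a single concentration for 48 hours in 96-well plates; a percent growth value below 10 was scored as active.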 The source made the active and inactive calls.

Take `CN(C)c1ccc2nc3ccc(=[N+](C)C)cc-3sc2c1`: the growth was 33.3% (inactive) and 39.8% (inactive) and 87.1% (inactive) in the test with DU-145 prostate; 27.4% (inactive) and 41.7% (inactive) and 43.5% (inactive) in the test on K-562 leukemia; -30.4% (active) and -12.7% (active) and 48.8% (inactive) in the test on MALME-3M melanoma; 8.14% (active) and 10% (active) and 33.4% (inactive) in the test on MDA-MB-231 breast; 79.9% (inactive) and 65.7% (inactive) and 82.6% (inactive) in the test with RXF 393 renal; 27.7% (inactive) and 22.8% (inactive) and 26.2% (inactive) with SF-268 CNS. The growth is 17.2% (inactive) and 17.6% (inactive) and 43% (inactive) in the test with SF-295 CNS; 28.4% (inactive) and 3.79% (active) and 15.5% (inactive) in the test on SF-539 CNS; -12.8% (active) and -22.4% (active) and 17.8% (inactive) with UACC-257 melanoma; 2.78% (active) and 3.94% (active) and 15.5% (inactive) in the test with M14 melanoma.
In the case of `Cc1nn(-c2ccccc2)nc1C(=O)Nc1ccccc1C(=O)NCC1CC1`, the growth in the test with DU-145 prostate was 109% (inactive) and 62.6% (inactive); with K-562 leukemia, 91.4% (inactive) and 44.3% (inactive); in the test with MALME-3M melanoma it was 135% (inactive) and 97% (inactive); in the test with MDA-MB-231 breast it was 79.8% (inactive) and 23.6% (inactive); in the test with RXF 393 renal it was 105% (inactive) and 77.4% (inactive); in the test on SF-268 CNS, 123% (inactive) and 91% (inactive). The growth in the test on SF-295 CNS is 114% (inactive) and 59.5% (inactive); with SF-539 CNS, 88.8% (inactive) and 30.9% (inactive); in the test on UACC-257 melanoma, 111% (inactive); with M14 melanoma it was 105% (inactive) and 81.8% (inactive).
For the molecule `CN(C)c1ccc(C(Cc2ccc3ccccc3n2)Cc2ccc3ccccc3n2)cc1`, the growth with DU-145 prostate was 81.9% (inactive); in the test on K-562 leukemia it was 29.8% (inactive) and 85.6% (inactive); with MALME-3M melanoma it was 64.8% (inactive) and 106% (inactive); with MDA-MB-231 breast, 58.2% (inactive) and 64% (inactive); with RXF 393 renal, 73.6% (inactive) and 85.5% (inactive); with SF-268 CNS, 68.3% (inactive) and 95.3% (inactive). Moreover, the growth in the test with SF-295 CNS was 24.7% (inactive) and 64.9% (inactive); with SF-539 CNS, 67.6% (inactive) and 106% (inactive); with UACC-257 melanoma it was 32.4% (inactive) and 99% (inactive); in the test with M14 melanoma, 27.2% (inactive) and 75.5% (inactive).
`COc1ccc(-c2cn[nH]c2-c2cc(OC)c(OC)c(OC)c2)cc1N`: the growth in the test on DU-145 prostate is 13.8% (inactive) and 3.66% (active); in the test with K-562 leukemia, 11% (inactive) and 11.5% (inactive); in the test on MALME-3M melanoma it was 78.7% (inactive) and 44.3% (inactive); in the test with MDA-MB-231 breast, 22.9% (inactive) and 14.6% (inactive); in the test on RXF 393 renal, 19.3% (inactive); with SF-268 CNS, 26.5% (inactive) and 48.8% (inactive). For the same molecule, the growth with SF-295 CNS was 3.28% (active) and 17.5% (inactive); with SF-539 CNS, 1.73% (active) and -4.41% (active); in the test with UACC-257 melanoma, 66.7% (inactive); in the test on M14 melanoma, 10.5% (inactive) and 15% (inactive).
On to `Cc1ccc(S(=O)(=O)NCN2C(=O)c3ccccc3C2=O)cc1`, for which the growth is 125% (inactive) with DU-145 prostate; 106% (inactive) in the test with K-562 leukemia; 133% (inactive) in the test on MALME-3M melanoma; 117% (inactive) in the test with MDA-MB-231 breast; 121% (inactive) with RXF 393 renal; 106% (inactive) in the test with SF-268 CNS. In addition, the growth with SF-295 CNS was 100% (inactive); in the test with SF-539 CNS, 112% (inactive); with UACC-257 melanoma, 104% (inactive); with M14 melanoma it was 109% (inactive).
For `CCNC(=O)Nc1ccc(-c2nc3c(c(N4CCOC[C@@H]4C)n2)CCN(C2COC2)C3)cc1`, the growth in the test with DU-145 prostate was 49.7% (inactive) and 19.4% (inactive); with K-562 leukemia it was 61.6% (inactive) and 17.2% (inactive); with MALME-3M melanoma, -9.78% (active) and -10.6% (active); in the test on MDA-MB-231 breast it was 44.5% (inactive) and 23.2% (inactive); in the test with RXF 393 renal, 3.76% (active) and -28.4% (active); in the test on SF-268 CNS, 54.3% (inactive) and 17.6% (inactive). The growth with SF-295 CNS was 18.4% (inactive) and -25.6% (active); in the test with SF-539 CNS, 33.2% (inactive) and -21.9% (active); with UACC-257 melanoma, 36.7% (inactive) and -27% (active); with M14 melanoma, 37.3% (inactive) and 8.1% (active).
As for `O=S(=O)(Nc1ccccc1)C1CCCCC1`, the growth with DU-145 prostate was 108% (inactive) and 113% (inactive); in the test on K-562 leukemia, 97.6% (inactive) and 93.8% (inactive); in the test with MALME-3M melanoma, 121% (inactive) and 123% (inactive); with MDA-MB-231 breast, 106% (inactive) and 105% (inactive); with RXF 393 renal it was 120% (inactive) and 118% (inactive); with SF-268 CNS, 99% (inactive) and 114% (inactive). Moreover, the growth was 105% (inactive) and 110% (inactive) in the test with SF-295 CNS; 109% (inactive) and 95.4% (inactive) in the test on SF-539 CNS; 108% (inactive) and 107% (inactive) with UACC-257 melanoma; 101% (inactive) and 99.5% (inactive) with M14 melanoma.
On to `Cc1ccc(-c2noc(C)n2)cc1`, for which the growth was 115% (inactive) with DU-145 prostate; 96.1% (inactive) with K-562 leukemia; 108% (inactive) in the test on MALME-3M melanoma; 111% (inactive) with MDA-MB-231 breast; 94.2% (inactive) with RXF 393 renal; 111% (inactive) in the test on SF-268 CNS. For the same molecule, the growth in the test with SF-295 CNS is 95.2% (inactive); with SF-539 CNS it was 98.7% (inactive); with UACC-257 melanoma, 92.9% (inactive); in the test with M14 melanoma, 110% (inactive).
Turning to `c1ccc2cc(C[n+]3ccn(Cc4ccc5ccccc5n4)c3)ccc2c1`, the growth in the test on DU-145 prostate is 21.9% (inactive) and 64.5% (inactive); with K-562 leukemia, 14.5% (inactive) and 21.2% (inactive); with MALME-3M melanoma it was -27.2% (active) and 22.9% (inactive); in the test on MDA-MB-231 breast it was -2.02% (active) and 23.4% (inactive); in the test on RXF 393 renal, 23.5% (inactive) and 45.4% (inactive); with SF-268 CNS, 11.9% (inactive) and 41.2% (inactive). Further, the growth was 19.7% (inactive) and 60% (inactive) in the test with SF-295 CNS; 13.8% (inactive) and 29.3% (inactive) in the test on SF-539 CNS; -25.3% (active) and -8.7% (active) in the test on UACC-257 melanoma; 9.07% (active) and 35.4% (inactive) in the test with M14 melanoma.
Turning to `CC(C)N=c1cc2n(-c3ccc(Cl)cc3)c3ccccc3nc-2cc1Nc1ccc(Cl)cc1`, the growth in the test on DU-145 prostate was 51.4% (inactive) and 15.5% (inactive); with K-562 leukemia, 14.5% (inactive) and -17.3% (active); in the test with MALME-3M melanoma, 5.85% (active) and -83.1% (active) and -46% (active); in the test on MDA-MB-231 breast, -0.451% (active) and 26% (inactive) and 10.6% (inactive); with RXF 393 renal, 8.99% (active) and -11.2% (active) and 12.3% (inactive); in the test on SF-268 CNS it was 45.5% (inactive) and 35.7% (inactive) and 31.2% (inactive). The growth is 9.83% (active) and 19.6% (inactive) and -10.5% (active) in the test with SF-295 CNS; 72.8% (inactive) and 73.3% (inactive) and 59.1% (inactive) in the test with SF-539 CNS; 28.3% (inactive) and 29.6% (inactive) and 7.9% (active) in the test on UACC-257 melanoma; -8.29% (active) and -34.4% (active) and -56.7% (active) in the test on M14 melanoma.
For `COc1ccc(CCN(C)CCCC(C#N)(c2ccc(OC)c(OC)c2)C(C)C)cc1OC` (stereo not given), the growth was 103% (inactive) and 96.6% (inactive) in the test with DU-145 prostate; 72.5% (inactive) and 95.2% (inactive) with K-562 leukemia; 93.8% (inactive) and 102% (inactive) and 89.6% (inactive) in the test with MALME-3M melanoma; 85.2% (inactive) and 95.4% (inactive) and 99.3% (inactive) with MDA-MB-231 breast; 103% (inactive) and 96.2% (inactive) and 96.3% (inactive) with RXF 393 renal; 97.4% (inactive) and 103% (inactive) and 96.2% (inactive) with SF-268 CNS. For the same molecule, the growth is 74.7% (inactive) and 67.2% (inactive) and 100% (inactive) with SF-295 CNS; 107% (inactive) and 87.8% (inactive) and 110% (inactive) with SF-539 CNS; 91.8% (inactive) and 96.1% (inactive) and 89.5% (inactive) with UACC-257 melanoma; 102% (inactive) and 86.1% (inactive) and 94.2% (inactive) in the test on M14 melanoma.
In the case of `COc1cc2c(c(OC)c1OC)-c1ccc(OC)c(=O)cc1[C@@H](NC(C)=O)CC2`, the growth with DU-145 prostate was -26.3% (active) and 0.564% (active) and -28.6% (active); in the test on K-562 leukemia, 9.04% (active) and 10.4% (inactive) and -25.7% (active); in the test on MALME-3M melanoma, 45.1% (inactive) and 43.1% (inactive) and 39% (inactive); in the test on MDA-MB-231 breast, 16.3% (inactive) and -21.5% (active) and -9.65% (active); with RXF 393 renal it was 34% (inactive) and 33.7% (inactive) and 15.3% (inactive); in the test with SF-268 CNS it was 33.5% (inactive) and 27.5% (inactive) and 35.1% (inactive). Further, the growth with SF-295 CNS is 2.25% (active) and 12.5% (inactive) and 7.89% (active); in the test on SF-539 CNS, -9.65% (active) and -24.7% (active) and -10.6% (active); with UACC-257 melanoma, 76.9% (inactive) and 66.3% (inactive) and 24.9% (inactive); with M14 melanoma it was 2.32% (active) and -7.49% (active) and 1.7% (active).
